From PubChem BioAssay AID2314 (National Center for Advancing Translational Sciences (NCATS), 2010) come the findings set out here.

Structures are written as SMILES. Among all 300,000 compounds or so, about 37,000 (12%) were called active. The list comes from a sample in which actives are over-represented; it also holds similar structures and randomly drawn compounds. A number with no mark means an inactive call. Cut-off read from the data, not from the text of the source: active = max response mostly above about 13% (no sharp cut-off); inactive = mostly below about 14%.

The test is described as follows: Cycloheximide Counterscreen for Small Molecule Inhibitors of Shiga Toxin. Note: read at 38.3 µM for the half of the compounds with a filed dose; 0% is about no effect. The settings on record: cell reporter, cycloheximide protein synthesis inhibition counterscreen; hits give high values. (In general: A counterscreen serves to expose hits that act by an unwanted route or on another target.)
With `Cc1ccc(S(=O)(=O)CC(=O)Nc2nnc(C)s2)cc1`, the max response is -6.45%.
On to `O=C(CC12CC3CC(CC(C3)C1)C2)Nc1ccc2c(c1)COC2=O`, for which the max response is -2.75%.
The value for `Cc1cc(C)nc(N2CCC(C(=O)Nc3ccc4c(c3)OCCO4)CC2)n1` was 11.4%.
The value for `O=c1[nH]n(-c2ccc([N+](=O)[O-])cc2)c(=O)c2ccccc12` was -2.65%.
In the case of `CC(NC(=O)C(=O)NN=C1CCC(C(C)(C)C)CC1)c1ccccc1` (stereo not given) it was 1.38%; in that of `COC(=O)c1ccc(CSc2nc3cc(Cl)ccc3o2)cc1`, -2.59%; in that of `CCOC(=O)Cc1csc(NC(=O)C(C)(C)C)n1`, 26.6% (active).
Take `COc1c(C)cc(C(=O)C2CCCN(S(=O)(=O)c3c(C)noc3C)C2)cc1C` (stereo not given): the max response is 5.32%.
The value for `COc1ccc(/C=N\NC(=O)c2sc(N)nc2C)cc1OC` was 16.4% (active).
In the case of `CC(NC(=O)c1cc(-c2ccccc2)on1)c1ccccc1` (stereo not given) it was 3.69%; in that of `Cc1ccccc1C(CC(=O)c1cccs1)C(C#N)C#N` (stereo not given), 58.6% (active); in that of `C/C(CC(=O)Nc1ccc(N(C)C)cc1)=N\NC(=O)c1ccccc1F`, 38.4% (active).
The value for `CC(=O)c1ccc(N2CCN(C(=O)CCNC(=O)Cn3ccc4ccccc4c3=O)CC2)cc1` was -4.48%; that for `CCOC(=O)N1CCN(C(=O)c2cn(C)c3ccc(S(=O)(=O)N(CC)CC)cc3c2=O)CC1` was -2.19%; that for `O=C(Nc1ncc2c(n1)CC(c1ccco1)CC2=O)c1ccc(Cl)cc1` (stereo not given) was -2.44%.
On to `CCN(CC)CCCNC(=O)COc1ccc2oc3c(c2c1)CCCC3`, for which the max response is -5.99%.
The value for `CCOc1ccc2nc(NC(=O)CSc3nc4c(c(=O)n(C)c(=O)n4C)n3CC)sc2c1` was -6.89%; that for `S=C(NCc1ccco1)Nc1ccc2c(c1)OCCO2` was 69.9% (active).
The value for `COc1cc(/C=N/NC(=O)c2cc(C)n(-c3ccc(F)cc3)c2C)cc(OC)c1O` was 18.9%; that for `C/C(=N\N(C)C)c1ccc(OCCOc2ccc([N+](=O)[O-])cc2)cc1` was 10.2%; that for `CCC(=O)OCCNc1nc(-c2ccccc2)nc2ccccc12` was 1.39%.
The value for `CCCCCC(=O)NC(=S)NNC(=O)c1ccc([N+](=O)[O-])cc1` was 0.94%.
For `Oc1ccc(C2Nc3cccc4cccc(c34)N2)cc1`, the max response is -1.27%.
With `Cc1ccccc1OCC(=O)N(Cc1cccc(F)c1)C1CCS(=O)(=O)C1` (stereo not given), the max response is -13%.
In the case of `O=C(NCCCn1ccnc1)/C(=C\c1ccccc1F)NC(=O)c1ccccc1` it was -1.78%; in that of `Cc1ccc(C)c(S(=O)(=O)N2CCN(CC(=O)Nc3ccc([N+](=O)[O-])cc3)CC2)c1`, -0.724%; in that of `CN1C2C=C(N(C(=O)c3ccc(Cl)cc3)c3ccccc3)CC1CC2` (stereo not given), -2.76%.
In the case of `COc1ccc(C(=O)NNC(=S)NC(=O)c2ccccc2)cc1` it was 8.67%.
The value for `O=c1cc(CCl)nc2scc(-c3ccccc3)n12` was 3.02%.
Consider `CC(C)(C)c1ccc(OC(=O)N2CCCCC2)cc1`, for which the max response was 54.1% (active).
The value for `COc1cc2nc(CN(C)Cc3ccc(F)cc3)[nH]c(=O)c2cc1OC` was -2.34%; that for `COCC(C)n1c(C)cc(C(=O)COc2ccc(C)nc2[N+](=O)[O-])c1C` (stereo not given) was 8.12%.
In the case of `COc1ccccc1OCCNc1cc(N2CCOCC2)ccc1[N+](=O)[O-]` it was 24.7% (active); in that of `Cc1ccc(C2NC(C(=O)O)CS2)cc1` (stereo not given), 1.34%.
`Cc1cccc(-n2nc3c(c2NC(=O)c2cc4ccccc4o2)CS(=O)(=O)C3)c1`: the max response is -5.35%.
In the case of `COc1ccc(C(=O)NC(=S)N2CCCCC2c2cccnc2)cc1OC` (stereo not given) it was 1.6%.
Turning to `Cn1c(SCC(=O)c2ccc(F)cc2)nnc1-c1ccccn1`, the max response is 6.35%.
The value for `Cc1cccc(-c2nnc(SCC(=O)O)n2Cc2ccccc2)c1` was -1.57%.
In the case of `CSc1ccccc1NC(=O)c1cc(Cl)sc1Cl` it was 2.39%.
The value for `O=C(O)CC/C(=C\c1cc2c(cc1Br)OCO2)c1nc2ccccc2s1` was 0.661%; that for `CCOc1ccc2nc(N(CCN(C)C)C(=O)c3ccc4ccccc4c3)sc2c1` was 8.51%.
Take `CN(C)c1ccc(/C=N/Nc2cc(N3CCOCC3)nc(N3CCOCC3)n2)cc1`: the max response is -1.93%.
The value for `N#CCSc1nc2ccc(N3CCOCC3)cc2c(=O)n1CCc1ccccc1` was 10.2%; that for `COc1ccc(S(=O)(=O)NCC(=O)NC2CC2)cc1OC` was -2.51%.
In the case of `CC(C)c1ccc(-c2nn[nH]n2)cc1` it was 23% (active).
The value for `CCOc1cc(C2C(C(=O)c3ccco3)=C(O)C(=O)N2Cc2ccccc2)ccc1O` (stereo not given) was 4.82%; that for `O=C(CNCc1ccc(Cl)cc1)Nc1cccc(C(=O)O)c1` was -7.34%; that for `O=C(N/N=C/c1c(O)n(C2CC2)c(=S)[nH]c1=O)c1ccccc1Cl` was 19.5% (active).
Regarding `O=C(/C=C/c1cccc([N+](=O)[O-])c1)N1CCN(Cc2ccccc2)CC1`, the max response was 21.5%.
In the case of `Cc1ccc(-c2nn(-c3ccccc3)cc2/C=C2\SC(=S)N(CCCCCC(=O)O)C2=O)o1` it was 1.36%.
In the case of `Cc1ccc2cc(CCNC(=O)c3ccc4c(c3)OCO4)c(=O)[nH]c2c1` it was -3.03%.
`COC(=O)c1ccc(NC(=O)C(C)N2C(=O)c3ccccc3C2=O)cc1` (stereo not given): the max response is -1.97%.
The value for `O=C(NCc1ccco1)/C(=C/c1ccco1)NC(=O)c1ccccc1` was -7.97%; that for `Cc1cc(NS(=O)(=O)c2ccc(NC(=O)C(C)Oc3cccc(C)c3C)cc2)nc(C)n1` (stereo not given) was -0.471%.
The value for `CC(C)(C)C(=O)CN1C2=NCCN2c2ccccc21` was -2.32%; that for `CC(=O)c1sc(N/N=C\c2ccc(C)cc2)nc1C` was 48.9% (active).
In the case of `COc1ccc(-c2cc(C(=O)NC(C(=O)O)C(C)C)c(C)o2)cc1OC` (stereo not given) it was 28.2% (active); in that of `O=C(Nc1cccc(Cl)c1Cl)c1ccccc1NC(=O)C1CC=CCC1C(=O)O` (stereo not given), 26.8% (active).
With `CCOC(=O)C1CCCN(S(=O)(=O)c2ccc3c(c2)C(C)(C)C(=O)N3C)C1` (stereo not given), the max response was -2.15%.
In the case of `Cn1c(N)c(C(=O)COC(=O)/C=C/c2ccc(OC(F)F)cc2)c(=O)n(C)c1=O` it was 9.63%; in that of `O=C(Nc1ccccc1C(=O)N1CCCCCC1)c1ccccc1Cl`, -3.34%.
As for `CCOC(=O)c1cnc2ccc(F)cc2c1Nc1ccc2c(c1)OCCO2`, the max response is 32.3% (active).
In the case of `O=C(Nc1ccc2c(c1)CCC2)c1cccc(S(=O)(=O)Nc2ccccc2Cl)c1` it was 8.91%; in that of `CC(C)(C)c1cc(NC(=O)NN2CCOCC2)nn1-c1c(Cl)cc(Cl)cc1Cl`, 6.4%.
The value for `CCCNC(=O)COc1coc(CN2CCN(Cc3ccccc3)CC2)cc1=O` was -5.17%; that for `O=C(O)C(c1ccccc1)N1C(=O)/C(=C\c2ccc(-c3cccc(Cl)c3)o2)SC1=S` (stereo not given) was 0.131%.
For `CCN1CCN(CCNC(=O)c2ccc3c(c2)NC(=O)/C(=C\c2ccc(OC)c(OC)c2)S3)CC1`, the max response was 1.31%.
The value for `CCCn1c(SCC(=O)c2ccc3c(c2)OCCO3)nnc1C(C)C` was 15.2% (active).
Turning to `CCCNC(=O)OC[C@H]1O[C@H](CCO/N=C/[C@@H](NS(=O)(=O)c2ccc(C)cc2)[C@H](C)/C=C/CC(=O)OC)C=C[C@@H]1Oc1ccc(OC)cc1`, the max response was -2.36%.
The value for `Cc1cc(-n2cnc(-c3cn(C)nc3C)n2)no1` was 21.3% (active); that for `O=S(=O)(NC1CCCCC1N1CCC(O)CC1)c1ccc(Cl)cc1` (stereo not given) was -0.643%.
With `CC1(C)COC(c2cccn2Cc2ccccc2Cl)=N1`, the max response is 2.16%.
In the case of `Cc1nn(C)c(Cl)c1CN1CCC(Oc2ccc(C(=O)N3CCCC3)cc2)CC1` it was 0.779%; in that of `O=c1c(-c2cccc(Cl)c2)c[nH]n1-c1ccccc1`, 69.9% (active).
The value for `COc1cccc(NC(=O)C/C(C)=N/NC(=O)C2CCCCC2)c1` was 1.09%; that for `O=C(Nc1n[nH]c(C(F)(F)F)n1)c1cccs1` was -2.4%; that for `O=C1CC(c2cccc(Cl)c2)CC(O)=C1C=Nc1ccccc1` (stereo not given) was -1.34%.
The value for `CCOc1ccc(C(=O)Nc2ccc(CN3CCOCC3)cc2)cc1Cl` was 6.5%; that for `O=C(Nc1ccccc1)c1ccco1` was 18.8% (active).
In the case of `Cc1ccc(SCc2c(C(=O)N/N=C/c3cccnc3)nnn2-c2nonc2N)cc1`, the max response was 2.02%.
For the compound `Cc1ccc(NC(=O)Nc2ccccc2)c(Br)c1`, the max response was 64.5% (active).
In the case of `COc1ccc(CCNCc2c(-c3ccccc3)n(C)c3ccccc23)cc1` it was -3.43%.
In the case of `Cc1nc(C(=O)NCc2ccccc2)sc1C1(C)CC(c2cccnc2)=NO1` (stereo not given) it was -3.23%; in that of `CCOC(=O)c1ccc(NNC(C)=O)c([N+](=O)[O-])c1`, 16.3%.
The value for `COc1cccc(C(=O)Nc2ccc(N3CCN(C(=O)c4ccco4)CC3)cc2)c1` was -5.64%.
As for `COc1cccc(C(=O)CC(=O)C(=O)Nc2ccc([N+](=O)[O-])cc2C)c1`, the max response was -0.608%.
Turning to `CCOC(=O)C1(Cc2ccccc2C)CCCN(C(=O)CCc2c(C)noc2C)C1` (stereo not given), the max response was 9.83%.
The value for `O=C(Nc1ccccc1)N1CCN(Cc2ccccc2)CC1` was 21% (active); that for `COc1cc(OC)c(C(=O)NC2CCCCCC2)cc1OC` was -2.09%.
In the case of `Cc1ccc(NC(=O)COc2ccc(/C=N\NC(=O)c3cccnc3)cc2)cc1C` it was 12.4%; in that of `CCC1(CC)Cc2ccccc2-c2nc(CCl)[nH]c(=O)c21`, -3.16%; in that of `CCn1ccnc1CNC(=O)CC1C(=O)NCCN1CCCc1ccccc1` (stereo not given), -2.05%.
With `COc1ccc(-n2nnnc2-c2nc3ccccc3s2)cc1`, the max response is 40.1% (active).
The value for `CC(C)CNC(=O)C(=O)NCc1ccccc1` was -1.62%.
As to `CCOc1cc(CN2CCCC(CO)(Cc3ccc(F)cc3F)C2)ccc1OC` (stereo not given), the max response is -0.883%.
